A short description of assay [1]: Nuclear factor erythroid 2-related factor 2/antioxidant responsive element (Nrf2/ARE) small molecule agonists: qHTS cell viability counter screen in human keratinocytes (AID 1919968; active = well fitted curve in the direction sought with a large enough effect in the repeat runs; an effect the other way counts as inactive or inconclusive; also: nearly all actives have a fitted effect of over 55% in size). In short, it runs like this:
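Fluorescence read-out from CellTiter-Fluor after 1 h at 37 C. Wells held HaCaT-derived ARE-luciferase reporter cells (1,500/well) treated 23 h with DMSO-dissolved compounds. Run in the same wells as the luciferase agonist read.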

A short description of assay [2]: Nuclear factor erythroid 2-related factor 2/antioxidant responsive element (Nrf2/ARE) small molecule agonists: luciferase reporter gene qHTS assay in human keratinocytes (AID 1919969; also: nearly all actives have a fitted effect of over 35% in size; also: potency is read from the fitted curve at half-maximal effect). (Reporter assays use an easily measured gene product as a stand-in for the process of interest.)
For assay [3], the target named is Gonadotropin-releasing hormone receptor (Homo sapiens) (UniProt P30968). Nature of the assay: Human gonadotropin-releasing hormone receptor (GnRHR) small molecule agonists, calcium flux assay in GnRHR-HEK293 cells (AID 1920063). Also: nearly all actives have a fitted effect of over 35% in size. In short, it runs like this: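 Calcium-dye fluorescence, Ex/Em=480/540, recorded every 1 sec over 3 min after compound addition to GnRHR-HEK293 cells. Cells had been seeded 18 hours earlier and dye-loaded for 1 hour at 37 C. Fifteen concentrations, triplicates.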

The target of assay [4] is KiSS-1 receptor (Homo sapiens) (UniProt Q969F8). Put plainly: Human kisspeptin (KISS1R) small molecule agonists, calcium flux assay in KISS1R-HEK293 cells (AID 1920064; active = well fitted curve in the direction sought with a large enough effect in the repeat runs; an effect the other way counts as inactive or inconclusive). An outline of the steps: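 Calcium flux read-out: kinetic fluorescence at Ex/Em=480/540, 1 s intervals over 3 min, after pin-tool compound addition to dye-loaded KISS1R-HEK293 cells. Fifteen concentrations, triplicates.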
(A change in cytosolic calcium serves as a functional read-out for many receptors and channels.)

Assay [5] can be described thus: G protein-coupled receptor (GPCR) small molecule agonists, calcium flux assay: HEK293 wild type cell line counter screen (AID 1920065). In short, it runs like this: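 Agonist mode; 18 h seeding at 37 C, 1 h dye load at 37 C; compounds pinned from DMSO, ATP as positive control; kinetic fluorescence 480/540 nm, 3 min, 1 s reads; 15 concentrations, triplicate.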
Assay [6] can be described thus: p53 small molecule agonists, cell-based qHTS assay with rat liver microsomes (AID 1963578). An outline of the steps: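 Fluorescence from a beta-lactamase reporter under a p53 response element was measured after cells had been incubated 16 h at 37 C with test compound and rat liver microsomes plus NADPH (0.5 mg/mL final each).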
Assay [7] is described as follows: p53 small molecule agonists, cell-based qHTS assay with human liver microsomes: qHTS cell viability counter screen (AID 1963579). Also: nearly all actives have a fitted effect of over 45% in size. An outline of the steps: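 Seed p53RE-bla cells at 4,000 per well; incubate 5 h at 37 C; add compound, human liver microsomes and NADPH; incubate 16 h at 37 C; add CellTiter-Glo; after 30 min at room temperature, read luminescence.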
For orientation: In qHTS, concentration-response curves come from the screen itself.

The nature of assay [8]: p53 small molecule agonists, cell-based qHTS assay: qHTS cell viability counter screen (AID 1963581). Also: nearly all actives have a fitted effect of over 45% in size. In short, it runs like this:
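Cytotoxicity read-out: ATP-based luminescence (CellTiter-Glo, 30 min RT) measured in the same wells as the p53 reporter assay, HCT-116 p53RE-bla cells, 16 h compound exposure at 37 C.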

Assay [9] can be described thus: p53 small molecule agonists, cell-based qHTS assay (AID 1963582; active = well fitted activation curve with a large enough effect in the signal ratio in the repeat runs, not every such curve was filed as active; the % refers to the signal ratio). An outline of the steps:
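Fluorescence intensity read-out of a beta-lactamase reporter under a p53 response element. Cells were exposed to DMSO-dissolved compounds for 16 h at 37 C, then developed with FRET substrate for 2 h at RT.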

The target of assay [10] is 5-hydroxytryptamine receptor 2A (Homo sapiens) (UniProt P28223). Nature of the assay: 5-hydroxytryptamine receptor 2A (HTR2A) small molecule antagonists, cell-based qHTS assay (AID 1963586). Also: nearly all actives have a fitted effect of over 45% in size. An outline of the steps: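 CHO cells stably expressing human HTR2A were plated for 18 h at 37 C, then loaded with calcium dye for 1 h. Compounds were preincubated 5 min at room temperature before DOI (4 nM solution) was added. Kinetic fluorescence was read for 3 min.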

Assay [11] shares this target. Put plainly: 5-hydroxytryptamine receptor 2A (HTR2A) small molecule agonists, cell-based qHTS assay (AID 1963587). Also: nearly all actives have a fitted effect of over 30% in size. In short, it runs like this:
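Kinetic calcium-flux fluorescence (2 min, 1 sec intervals) after compound addition in agonist mode. HTR2A-CHO cells were cultured 18 h, then dye-loaded 1 h at 37 C.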

Assay [12] has as its target Muscarinic acetylcholine receptor M1 (Homo sapiens) (UniProt P11229). Put plainly: Cholinergic receptor muscarinic 1 (CHRM1) small molecule agonists, cell-based qHTS assay (AID 1963589). Also: nearly all actives have a fitted effect of over 35% in size. An outline of the steps: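 Calcium flux read-out: kinetic fluorescence at 1 sec intervals after pin-tool compound addition to dye-loaded CHRM1-CHO cells (human M1). Agonist mode; 15 concentrations tested in triplicate independent runs.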

The nature of assay [13]: cAMP Responsive Elements (CRE) small molecule agonists, cell-based qHTS assay (AID 1963590). In short, it runs like this: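 Beta-lactamase reporter readout: LiveBLAzer B/G FRET substrate, 2 h at room temperature, added after 3 h compound treatment of CRE-bla HEK 293T cells at 37 C/5% CO2.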
Assay [14] is described as follows: cAMP Responsive Elements (CRE) small molecule antagonists, cell-based qHTS assay (AID 1963591; active = well fitted inhibition curve with a large enough effect in the signal ratio in the repeat runs, not every such curve was filed as active; the % refers to the signal ratio). An outline of the steps:
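HEK293T CRE-bla; 18 h preincubation; compound pin-transfer; NKH477 0.25 uM final, 3 h, 37 C; LiveBLAzer FRET substrate 2 h RT.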

For assay [15], the target named is Beta-2 adrenergic receptor (Homo sapiens) (UniProt P07550). Nature of the assay: Adrenergic beta2 receptor (ADRB2) small molecule antagonists, cell-based qHTS assay (AID 1963592). Also: series mostly up to about 92 µM; nearly all actives have a fitted effect of over 50% in size. In short, it runs like this: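 Assay format: CHO-ADRB2 cells, 18-20hr seeding at 37C/5% CO2, then compound plus 1nM isoproterenol agonist mix for 0.5hr RT. Homogeneous time-resolved fluorescence cAMP detection after 1hr, expressed as 665/615 nm ratio.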

The target is the same in assay [16]. Put plainly: Adrenergic beta2 receptor (ADRB2) small molecule agonists, cell-based qHTS assay (AID 1963593).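 Also: CHO cells stably overexpressing human ADRB2.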 An outline of the steps: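 CHO cells stably over-expressing ADRB2 were plated overnight at 37C, then dosed with compounds plus a stimulation mix containing 100uM IBMX and 25uM Ro-20-1724 for 0.5hr at room temperature. cAMP was measured by HTRF competition, 1hr.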

In assay [17] the target is D(2) dopamine receptor (Homo sapiens) (UniProt P14416). Put plainly: Dopamine D2 receptor (DRD2) small molecule agonists, cell-based qHTS assay (AID 1963594). Also: nearly all actives have a fitted effect of over 35% in size. An outline of the steps:
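cAMP accumulation in DRD2-HEK293 cells measured by HTRF after 1 h detection; compounds added 10 min before NKH477 (200nM […]) forskolin-analogue stimulation, 30 min at room temperature, with Ro20-1724 present at 0.1 mM final.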

The target is the same in assay [18]. Nature of the assay: Dopamine D2 receptor (DRD2) small molecule antagonists, cell-based qHTS assay (AID 1963595; active = well fitted inhibition curve with a large enough effect in the signal ratio in the repeat runs, with a control signal flat; the % refers to the signal ratio; also: potency is read from the fitted curve at half-maximal effect). In short, it runs like this:
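Readout: HTRF cAMP, cAMP-d2 competing with cellular cAMP for anti-cAMP cryptate, read after 1 h. Cells: DRD2-HEK293. Conditions: 0.1 mM Ro20-1724, 12 nM quinpirole, 200 nM NKH477, 30 min RT.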

The nature of assay [19]: p53 small molecule agonists, cell-based qHTS assay with rat liver microsomes: qHTS cell viability counter screen (AID 1963580). Also: nearly all actives have a fitted effect of over 45% in size. In short, it runs like this:
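Cytotoxicity counter screen: intracellular ATP read by CellTiter-Glo luminescence in the p53 reporter wells. HCT-116 p53RE-bla cells were treated for 16 h at 37 C alongside rat liver microsomes and NADPH, each 0.5 mg/mL final.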

In assay [20] the target is Muscarinic acetylcholine receptor M1 (Homo sapiens) (UniProt P11229). Nature of the assay: Cholinergic receptor muscarinic 1 (CHRM1) small molecule antagonists, cell-based qHTS assay (AID 1963588). Also: nearly all actives have a fitted effect of over 40% in size. An outline of the steps:
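Compounds were tested at 15 concentrations in three independent runs. Dye-loaded CHRM1-CHO cells were exposed 5 min at room temperature before stimulation by acetylcholine added at 50nM. Intracellular calcium was read kinetically on FDSS for 3 min.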

The structures appear in SMILES notation. Unmarked numbers belong to inactive results. Results filed as inconclusive are left out. Activity calls are given as the source filed them. Unless noted, calls follow the shape of the full dose curve.

Chain of Beta-2 adrenergic receptor (Homo sapiens) (P07550 whole entry, looked up): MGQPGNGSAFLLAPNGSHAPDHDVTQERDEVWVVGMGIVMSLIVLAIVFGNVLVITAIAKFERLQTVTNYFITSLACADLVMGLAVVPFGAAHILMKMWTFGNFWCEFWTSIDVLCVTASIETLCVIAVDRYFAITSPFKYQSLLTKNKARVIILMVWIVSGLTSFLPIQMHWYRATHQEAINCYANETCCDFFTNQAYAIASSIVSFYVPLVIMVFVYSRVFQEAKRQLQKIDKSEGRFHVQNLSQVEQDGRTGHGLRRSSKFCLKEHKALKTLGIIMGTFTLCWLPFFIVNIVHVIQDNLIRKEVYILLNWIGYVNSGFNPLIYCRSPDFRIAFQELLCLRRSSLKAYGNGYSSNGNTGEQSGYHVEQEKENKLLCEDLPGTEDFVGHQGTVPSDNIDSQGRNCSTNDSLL
Chain of KiSS-1 receptor (Homo sapiens) (Q969F8 whole entry, looked up): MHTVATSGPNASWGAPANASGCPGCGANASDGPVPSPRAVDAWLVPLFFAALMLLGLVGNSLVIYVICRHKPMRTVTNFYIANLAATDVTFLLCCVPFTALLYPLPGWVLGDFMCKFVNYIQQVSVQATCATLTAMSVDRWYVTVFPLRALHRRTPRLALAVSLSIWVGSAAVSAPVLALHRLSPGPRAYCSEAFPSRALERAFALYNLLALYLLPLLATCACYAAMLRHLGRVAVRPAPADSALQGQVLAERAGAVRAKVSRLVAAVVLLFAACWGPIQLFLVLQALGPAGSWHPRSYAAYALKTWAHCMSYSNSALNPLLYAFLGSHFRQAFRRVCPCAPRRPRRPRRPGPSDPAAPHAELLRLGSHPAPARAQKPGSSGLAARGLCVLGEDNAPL
Chain of Gonadotropin-releasing hormone receptor (Homo sapiens) (P30968 whole entry, looked up): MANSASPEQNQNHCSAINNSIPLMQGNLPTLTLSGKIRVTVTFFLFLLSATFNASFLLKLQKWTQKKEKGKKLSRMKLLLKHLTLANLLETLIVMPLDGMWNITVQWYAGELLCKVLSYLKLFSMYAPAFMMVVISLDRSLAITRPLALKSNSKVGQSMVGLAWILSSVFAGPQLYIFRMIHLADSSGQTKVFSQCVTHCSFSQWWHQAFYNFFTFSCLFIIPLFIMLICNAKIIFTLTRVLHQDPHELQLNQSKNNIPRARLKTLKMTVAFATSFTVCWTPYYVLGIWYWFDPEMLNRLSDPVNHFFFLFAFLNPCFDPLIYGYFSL
Chain of 5-hydroxytryptamine receptor 2A (Homo sapiens) (P28223 whole entry, looked up): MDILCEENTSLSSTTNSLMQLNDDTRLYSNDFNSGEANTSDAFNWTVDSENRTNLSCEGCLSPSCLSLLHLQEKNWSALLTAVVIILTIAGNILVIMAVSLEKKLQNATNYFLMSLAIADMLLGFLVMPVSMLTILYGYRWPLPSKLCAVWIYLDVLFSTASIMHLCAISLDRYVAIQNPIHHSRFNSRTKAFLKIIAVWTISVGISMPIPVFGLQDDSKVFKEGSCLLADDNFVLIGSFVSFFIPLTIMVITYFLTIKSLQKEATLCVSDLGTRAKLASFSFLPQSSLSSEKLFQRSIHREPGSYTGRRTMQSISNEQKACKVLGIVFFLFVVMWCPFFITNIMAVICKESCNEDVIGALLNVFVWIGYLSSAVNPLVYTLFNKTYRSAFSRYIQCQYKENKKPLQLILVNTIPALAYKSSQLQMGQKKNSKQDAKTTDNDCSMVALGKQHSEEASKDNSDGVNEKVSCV
Chain of D(2) dopamine receptor (Homo sapiens) (P14416 whole entry, looked up): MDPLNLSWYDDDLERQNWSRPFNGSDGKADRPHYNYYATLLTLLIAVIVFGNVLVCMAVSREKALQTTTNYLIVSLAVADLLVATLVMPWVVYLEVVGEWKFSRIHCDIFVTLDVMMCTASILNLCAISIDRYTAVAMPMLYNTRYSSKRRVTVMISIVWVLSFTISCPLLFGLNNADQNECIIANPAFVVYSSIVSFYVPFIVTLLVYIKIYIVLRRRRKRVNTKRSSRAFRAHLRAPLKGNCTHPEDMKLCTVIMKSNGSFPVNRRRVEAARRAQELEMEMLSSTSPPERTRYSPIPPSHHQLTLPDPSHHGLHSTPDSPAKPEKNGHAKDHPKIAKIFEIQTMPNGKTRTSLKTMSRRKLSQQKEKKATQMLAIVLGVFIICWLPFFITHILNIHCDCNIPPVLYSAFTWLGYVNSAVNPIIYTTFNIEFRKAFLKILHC
Chain of Muscarinic acetylcholine receptor M1 (Homo sapiens) (P11229 whole entry, looked up): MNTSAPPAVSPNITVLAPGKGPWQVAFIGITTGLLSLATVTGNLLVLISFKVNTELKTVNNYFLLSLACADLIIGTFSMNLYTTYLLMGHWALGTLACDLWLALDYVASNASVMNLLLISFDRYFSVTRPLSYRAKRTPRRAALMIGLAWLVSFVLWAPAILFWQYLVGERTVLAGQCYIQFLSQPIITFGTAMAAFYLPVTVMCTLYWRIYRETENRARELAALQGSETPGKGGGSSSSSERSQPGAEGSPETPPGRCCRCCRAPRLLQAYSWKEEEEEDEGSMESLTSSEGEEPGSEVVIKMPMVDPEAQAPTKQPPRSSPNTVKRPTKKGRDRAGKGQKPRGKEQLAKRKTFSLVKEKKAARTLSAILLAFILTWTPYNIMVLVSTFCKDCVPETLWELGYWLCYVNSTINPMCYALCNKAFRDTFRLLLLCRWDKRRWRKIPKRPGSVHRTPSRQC

As for `ClP(Cl)(Cl)(Cl)Cl`, the Potency result in assay [1], in assay [2], in assay [3], in [4], in assay [5] and in [6] was “inactive” each time. Also, the Potency result in [7], in assay [8], in assay [9], in assay [10], in [11] and in [12] was “inactive” throughout. Moreover, the Potency entry in [13], in [14], in assay [15], in assay [16], in assay [17] and in assay [18] was “inactive” throughout.

Take `CCOP(=O)(N=C1SCCS1)OCC`: the Potency entry in assay [1], in assay [2], in assay [3], in assay [4], in assay [5] and in assay [7] was “inactive” in each case. For the same molecule, the Potency result in [19], in assay [8], in assay [10], in [11], in [20] and in [12] was “inactive” in each case. Also, the Potency entry in assay [13], in [14], in [15], in [16], in [17] and in assay [18] was “inactive” throughout.

With `CCCOc1nn(C(=O)NS(=O)(=O)c2ccccc2C(=O)OC)c(=O)n1C`, the Potency entry in assay [1], in assay [3], in [4], in assay [5], in assay [6] and in assay [7] was “inactive” in each case. Also, the Potency entry in assay [9], in assay [10], in [11], in assay [20], in assay [12] and in assay [13] was “inactive” throughout. Moreover, the Potency result in [14], in [15], in [16], in assay [17] and in assay [18] was “inactive” in each case. The Potency in [2] was 68.3 µM (active).

Take `CC(C)(OO)c1ccccc1`: the Potency entry in assay [1], in assay [2], in [3], in assay [4], in assay [5] and in assay [6] was “inactive” each time. In addition, the Potency result in [19], in assay [8], in assay [9], in [11], in [20] and in [12] was “inactive” each time. Besides, the Potency entry in [14], in assay [15] and in assay [18] was “inactive” in each case.

For the molecule `COc1cccc(C(=O)CCN[C@@H](C)[C@H](O)c2ccccc2)c1`, the Potency result in assay [1], in assay [3], in [4], in assay [5], in assay [6] and in assay [7] was “inactive” throughout. Moreover, the Potency entry in assay [19], in assay [9], in assay [20], in assay [12], in assay [13] and in [15] was “inactive” in each case. Besides, the Potency result in assay [17] is “inactive”. For the same molecule, the Potency in [2] was 33.5 µM (active); in [18], 15 µM (active).

With `NC(=O)CS(=O)C(c1ccccc1)c1ccccc1` (centres undefined), the Potency entry in [1], in [2], in assay [3], in [4], in assay [5] and in [6] was “inactive” each time. Moreover, the Potency result in [19], in [8], in [9], in assay [13], in [14] and in assay [15] was “inactive” throughout. Further, the Potency result in [17] and in [18] was “inactive” in each case.

For the molecule `COc1cc(OC)nc(NC(=O)NS(=O)(=O)c2ncccc2OCC(F)(F)F)n1`, the Potency entry in [1], in assay [2], in assay [3], in assay [4], in assay [5] and in [6] was “inactive” throughout. Further, the Potency result in assay [7], in [19], in assay [9], in assay [11], in assay [20] and in [12] was “inactive” each time. The Potency entry in assay [15], in assay [16], in [17] and in assay [18] was “inactive” throughout.

(Values after PubChem BioAssay (Tox21).)
